Results reported in PubChem BioAssay (NCATS).
Several values for one entry are separate records, joined by “and”; a condition that tells them apart may be missing. Equal values may be shown once. Inconclusive results are not listed. Activity calls are given as the source filed them. Unless noted, calls follow the shape of the dose curve; as a rule, active = well fitted curve in the direction sought with a large enough effect; inconclusive = small, poorly fitted or top-dose-only effect, or another doubt; inactive = no such curve, though single readings can be large; an effect the other way counts as inactive or inconclusive.

Key:
[1] = molecular target: Cytochrome P450 3A4 (Homo sapiens) (UniProt P08684); test: qHTS Assay for Inhibitors and Substrates of Cytochrome P450 3A4 (AID 884); also: potency is read from the fitted curve at half-maximal effect; nearly all actives have a fitted effect of over 50% in size
Sequence of Cytochrome P450 3A4 (Homo sapiens) (P08684 whole entry, looked up): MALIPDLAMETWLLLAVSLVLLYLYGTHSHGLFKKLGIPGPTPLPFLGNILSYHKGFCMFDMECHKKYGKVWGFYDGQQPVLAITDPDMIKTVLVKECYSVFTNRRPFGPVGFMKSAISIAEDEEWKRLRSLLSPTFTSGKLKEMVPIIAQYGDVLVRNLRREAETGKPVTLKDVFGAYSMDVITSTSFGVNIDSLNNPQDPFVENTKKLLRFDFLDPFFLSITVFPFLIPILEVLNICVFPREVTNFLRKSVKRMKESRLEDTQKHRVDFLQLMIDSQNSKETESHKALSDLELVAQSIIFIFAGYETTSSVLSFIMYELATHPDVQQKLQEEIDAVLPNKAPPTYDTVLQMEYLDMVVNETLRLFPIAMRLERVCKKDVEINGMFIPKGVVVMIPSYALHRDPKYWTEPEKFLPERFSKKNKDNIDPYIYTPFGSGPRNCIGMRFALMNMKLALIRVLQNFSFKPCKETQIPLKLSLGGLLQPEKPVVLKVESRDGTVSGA
In short: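 20 nM human CYP3A4 with 25 uM Luciferin-PPXE (at KM) in 200 mM KPO4, preincubated 10 min with compound; NADPH regeneration started a 60 min RT reaction. Luciferin detected by luminescence, normalized to 57 uM ketoconazole as full inhibition.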

[2] = molecular target: Cytochrome P450 3A4 (Homo sapiens) (UniProt P08684); test: qHTS Assay for Activators of Cytochrome P450 3A4 (AID 885); also: nearly all actives have a fitted effect of over 65% in size
In short: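 Steps: enzyme/substrate mix dispensed; compound added, 10 min RT; NADPH regeneration solution added, 60 min RT; luciferin detection buffer stops reaction; 20 min later luminescence measured.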

[3] = molecular target: Tyrosine-protein kinase Yes (Homo sapiens) (UniProt P07947); test: qHTS for small molecule inhibitors of Yes1 kinase: Primary Screen (AID 686947); also: potency is read from the fitted curve at half-maximal effect; nearly all actives have a fitted effect of over 60% in size
In short: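 ADP-Glo luminescence readout; final 4 nM Yes1, 0.1 mM ATP, 0.3 mg/mL poly(E4Y), Tris pH 7.5, MgCl2, DTT, Brij-35. 20 min compound preincubation, 60 min reaction at RT. Normalized to DMSO wells with and without enzyme.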

[4] = qHTS for small molecule inhibitors of Yes1 kinase: Counter Assay (AID 686950);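 also: no kinase present so only ADP-Glo detection of a fixed ADP amount is tested; luminescence from ADP-Glo reporting ADP in a fixed ATP and ADP mixture; 0% = DMSO wells with ATP plus ADP and -100% = ATP-only wells without ADP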
In short: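 Enzyme-free ADP-Glo interference check: compounds were preincubated 20 min in buffer, then an ATP/ADP mix (0.08 mM ATP, 0.02 mM ADP final) was added for 60 min at room temperature before two-step ADP-Glo luminescence detection.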

[5] = tested on: Zika virus NS2B-NS3 protease; test: Primary screen GU AMC qHTS for Zika virus inhibitors (AID 1347154);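 also: 0% = no-inhibitor control and -100% = no-enzyme control; nearly all actives have a fitted effect of over 70% in size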
In short: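 Unlinked Zika NS2B hydrophilic domain/NS3 protease domain noncovalent complex (25 nM final) in 10 mM Tris-HCl pH 8.0, 0.01% Tween 20, with AMC peptide substrate. Fluorescence (ex 340, em 450 nm) change over 15 min, room temperature; percent inhibition fitted to 4-parameter Hill equation.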

[6] = Primary qHTS for small molecule stabilizers of the endoplasmic reticulum resident proteome: Secreted ER Calcium Modulated Protein (SERCaMP) assay (AID 1508630); also: % is scaled to controls: 0 for no effect and ±100 for the full control effect
In short: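 GLuc-SERCaMP-expressing SH-SY5Y cells, pretreated 16 h with compound, are challenged with thapsigargin to empty ER calcium stores; after 4 h, coelenterazine is added directly to the medium and luminescence is imaged.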

[7] = molecular target: Glutathione peroxidase 1 (Homo sapiens) (UniProt P07203); test: Primary qHTS Assay for Inhibitors of Recombinant Selenoprotein Glutathione Peroxidase 1 (GPX1) (AID 1845191); also: nearly all actives have a fitted effect of over 65% in size
In short: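 Recombinant GPX1 (10 nM final) was preincubated with compound for 30 min at room temperature, then reacted with 1 mM GSH, 0.5 mM CHP, 0.5 mM NADPH and 100 nM glutathione reductase; NADPH fluorescence (340/450 nm) was read at 0 and 15 min.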

[8] = molecular target: Cytochrome P450 1A2 (Homo sapiens) (UniProt P05177); test: p450-cyp1a2 (AID 410; calls by dose curve; also: potency is read from the fitted curve at half-maximal effect;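 as to activity change, negative = inhibition: -100% = full effect of reference inhibitor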)
Sequence of Cytochrome P450 1A2 (Homo sapiens) (P05177 whole entry, looked up): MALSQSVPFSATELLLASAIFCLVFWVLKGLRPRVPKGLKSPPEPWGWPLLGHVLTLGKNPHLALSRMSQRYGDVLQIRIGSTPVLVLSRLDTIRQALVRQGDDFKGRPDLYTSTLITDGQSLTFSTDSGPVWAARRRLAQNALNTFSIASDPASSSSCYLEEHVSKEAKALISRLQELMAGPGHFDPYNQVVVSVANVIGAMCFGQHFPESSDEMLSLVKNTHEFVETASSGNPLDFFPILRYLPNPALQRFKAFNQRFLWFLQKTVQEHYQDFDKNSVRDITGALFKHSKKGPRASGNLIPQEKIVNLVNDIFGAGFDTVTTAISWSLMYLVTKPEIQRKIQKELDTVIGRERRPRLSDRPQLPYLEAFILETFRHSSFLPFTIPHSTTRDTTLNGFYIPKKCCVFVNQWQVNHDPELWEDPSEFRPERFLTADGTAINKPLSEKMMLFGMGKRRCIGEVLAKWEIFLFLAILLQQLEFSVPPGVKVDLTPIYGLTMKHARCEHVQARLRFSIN
In short: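 Inhibition was calculated relative to 57 uM furafylline (full inhibition). The reaction used human CYP1A2 at 20nM with Luciferin-ME at its Km, 100uM, driven by an NADPH-regenerating system for 60 min at room temperature.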

[9] = molecular target: Glucocorticoid receptor (Homo sapiens) (UniProt P04150); test: GR-GFP Redistribution (AID 450;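 active = compounds whose dose series gives a full or clear partial fitted curve of increased nuclear translocation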; also: potency is read from the fitted curve at half-maximal effect); conditions: U2OS GR-GFP nuclear translocation, laser cytometry, 2 h
Sequence of Glucocorticoid receptor (Homo sapiens) (P04150 whole entry, looked up, the tested form may be a part): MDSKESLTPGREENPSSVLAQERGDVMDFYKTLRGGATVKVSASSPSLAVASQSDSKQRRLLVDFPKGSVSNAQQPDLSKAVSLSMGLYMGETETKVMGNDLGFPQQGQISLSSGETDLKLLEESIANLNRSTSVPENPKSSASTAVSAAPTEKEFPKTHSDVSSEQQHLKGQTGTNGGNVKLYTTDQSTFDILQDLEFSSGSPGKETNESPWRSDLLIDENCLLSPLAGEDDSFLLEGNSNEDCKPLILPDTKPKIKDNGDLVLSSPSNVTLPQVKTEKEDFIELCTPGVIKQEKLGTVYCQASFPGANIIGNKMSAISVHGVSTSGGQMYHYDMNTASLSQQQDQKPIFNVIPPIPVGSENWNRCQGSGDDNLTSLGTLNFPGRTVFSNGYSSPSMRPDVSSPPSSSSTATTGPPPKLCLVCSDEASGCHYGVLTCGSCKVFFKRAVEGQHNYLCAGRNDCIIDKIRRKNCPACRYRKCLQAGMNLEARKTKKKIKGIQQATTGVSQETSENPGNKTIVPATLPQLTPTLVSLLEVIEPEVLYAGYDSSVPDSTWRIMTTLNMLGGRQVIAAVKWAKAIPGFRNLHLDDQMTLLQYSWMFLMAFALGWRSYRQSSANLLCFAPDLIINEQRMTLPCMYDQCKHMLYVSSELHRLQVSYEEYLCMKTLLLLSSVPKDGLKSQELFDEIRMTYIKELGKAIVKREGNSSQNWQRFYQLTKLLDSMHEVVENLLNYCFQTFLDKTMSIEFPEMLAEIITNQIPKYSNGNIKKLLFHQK

[10] = molecular target: Glucocorticoid receptor (Homo sapiens) (UniProt P04150); test: GR-EFC Redistribution (AID 451; calls by dose curve; also: potency is read from the fitted curve at half-maximal effect); conditions: CHO-K1 GR-EFC translocation, beta-gal luminescence, 2 h
In short: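 CHO-K1 cells stably expressing nuclear-localized β-gal enzyme acceptor and GR fused C-terminally to the enzyme donor fragment; ligand-driven nuclear translocation restores β-gal by complementation. Compounds titrated up to 46 uM final, 2 h at 37 °C; luminescence read.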

[11] = molecular target: Mitogen-activated protein kinase 10 (Mus musculus) (UniProt Q61831); test: JNK3 AlphaScreen Assay (AID 530; active = well fitted curve in either direction with a large enough effect, not every such curve was filed as active;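 also: kinase came from lysate of stimulated human HepG2 cells; signal reports phosphorylation of biotinylated GST-cJun 1-79 at Ser73 with 10 µM ATP; % is scaled to controls: 0 for no effect and ±100 for the full control effect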)
In short: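 JNK3 came from HepG2 lysates pre-activated with IL-1beta and TNF-alpha and phosphorylated biotinylated GST-cJun (1-79) at 10 uM ATP, pH 7.6, room temperature. Compounds were titrated. AlphaScreen signal used anti-phospho-cJun (Ser73) antibody.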

[12] = molecular target: Ubiquitin carboxyl-terminal hydrolase 1 (Homo sapiens) (UniProt O94782); test: Inhibitors of USP1/UAF1: Pilot qHTS (AID 504865); also: nearly all actives have a fitted effect of over 35% in size; also: potency is read from the fitted curve at half-maximal effect
Sequence of Ubiquitin carboxyl-terminal hydrolase 1 (Homo sapiens) (O94782 whole entry, looked up): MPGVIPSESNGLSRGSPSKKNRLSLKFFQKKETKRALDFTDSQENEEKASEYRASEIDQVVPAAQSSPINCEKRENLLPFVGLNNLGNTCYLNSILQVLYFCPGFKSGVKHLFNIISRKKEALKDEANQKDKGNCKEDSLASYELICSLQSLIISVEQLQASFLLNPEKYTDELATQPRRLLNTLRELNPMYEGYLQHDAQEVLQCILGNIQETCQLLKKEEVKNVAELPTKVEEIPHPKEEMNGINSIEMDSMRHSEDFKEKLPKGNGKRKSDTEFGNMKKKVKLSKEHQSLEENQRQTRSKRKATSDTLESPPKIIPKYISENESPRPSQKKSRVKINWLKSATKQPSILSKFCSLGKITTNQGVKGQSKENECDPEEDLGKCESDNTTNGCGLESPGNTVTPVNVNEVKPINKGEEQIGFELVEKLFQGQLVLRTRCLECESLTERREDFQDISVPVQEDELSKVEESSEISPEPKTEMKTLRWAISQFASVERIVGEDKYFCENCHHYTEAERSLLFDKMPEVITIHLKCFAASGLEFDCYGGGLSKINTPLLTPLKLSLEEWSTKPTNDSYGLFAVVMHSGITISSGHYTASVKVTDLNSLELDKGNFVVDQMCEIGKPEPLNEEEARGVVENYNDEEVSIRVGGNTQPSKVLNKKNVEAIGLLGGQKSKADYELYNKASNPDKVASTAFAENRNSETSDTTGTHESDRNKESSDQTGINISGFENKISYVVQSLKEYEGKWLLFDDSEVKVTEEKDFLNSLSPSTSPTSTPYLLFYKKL
In short: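 USP1/UAF1 complex at 1 nM preincubated 15 min at room temperature with compound, then Ub-Rho substrate added at 150 nM final. Fluorescence (480/540 nm) read kinetically in 50 mM HEPES pH 7.8, 0.5 mM EDTA, 1 mM TCEP, 0.1 mg/ml BSA, 0.01% Tween-20.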

[13] = molecular target: DNA dC->dU-editing enzyme APOBEC-3G (Homo sapiens) (UniProt Q9HC16); test: qHTS for inhibitors of Vif-A3G interactions: Validation (AID 588379); also: 0% is about no effect
Sequence of DNA dC->dU-editing enzyme APOBEC-3G (Homo sapiens) (Q9HC16 whole entry, looked up): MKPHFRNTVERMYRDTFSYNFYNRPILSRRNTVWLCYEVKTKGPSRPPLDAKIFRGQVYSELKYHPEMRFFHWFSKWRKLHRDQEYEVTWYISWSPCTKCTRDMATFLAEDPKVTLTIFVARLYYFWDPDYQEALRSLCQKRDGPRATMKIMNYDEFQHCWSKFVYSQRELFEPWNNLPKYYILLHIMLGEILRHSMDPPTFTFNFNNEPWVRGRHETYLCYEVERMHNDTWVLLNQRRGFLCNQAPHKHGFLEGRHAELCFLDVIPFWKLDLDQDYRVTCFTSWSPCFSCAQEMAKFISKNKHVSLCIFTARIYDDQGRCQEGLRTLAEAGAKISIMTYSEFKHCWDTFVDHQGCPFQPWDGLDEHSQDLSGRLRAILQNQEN
In short: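 HeLa cells stably expressing Vif and A3G-eYFP, 700 cells/well, incubated overnight at 37 deg C, then exposed to compound overnight at 37 deg C. Inhibition of Vif-mediated degradation read as increased yellow fluorescence (Ex 488/Em 500-530) by laser-scanning cytometry.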

[14] = molecular target: 3',5'-cyclic-AMP phosphodiesterase 4B (Homo sapiens) (UniProt Q07343); test: qHTS Assay for Inhibitors of PDE-IV (AID 607; active = well fitted activation curve with a large enough effect in the main read-out, with a control signal flat, not every such curve was filed as active; also: % of control where 0% means no effect)
Sequence of 3',5'-cyclic-AMP phosphodiesterase 4B (Homo sapiens) (Q07343 whole entry, looked up): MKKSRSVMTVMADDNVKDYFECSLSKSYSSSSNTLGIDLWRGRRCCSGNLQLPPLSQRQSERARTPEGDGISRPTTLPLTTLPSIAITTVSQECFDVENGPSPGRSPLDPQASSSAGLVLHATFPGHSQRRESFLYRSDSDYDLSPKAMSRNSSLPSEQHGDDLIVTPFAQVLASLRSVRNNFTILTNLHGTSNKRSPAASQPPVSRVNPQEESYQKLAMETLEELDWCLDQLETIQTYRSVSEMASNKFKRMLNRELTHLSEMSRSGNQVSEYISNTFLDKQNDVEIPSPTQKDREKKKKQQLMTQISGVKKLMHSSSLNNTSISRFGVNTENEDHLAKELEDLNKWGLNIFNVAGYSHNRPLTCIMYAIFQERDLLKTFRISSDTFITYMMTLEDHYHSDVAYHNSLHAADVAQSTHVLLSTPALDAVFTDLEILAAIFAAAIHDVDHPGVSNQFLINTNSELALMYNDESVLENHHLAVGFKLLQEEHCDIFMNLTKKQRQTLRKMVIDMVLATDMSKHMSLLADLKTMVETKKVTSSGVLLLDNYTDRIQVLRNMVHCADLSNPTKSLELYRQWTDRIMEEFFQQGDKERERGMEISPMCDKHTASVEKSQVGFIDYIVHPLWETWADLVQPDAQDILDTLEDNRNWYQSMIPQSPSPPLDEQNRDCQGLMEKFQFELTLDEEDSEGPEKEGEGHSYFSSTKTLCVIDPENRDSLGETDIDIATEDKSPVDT
In short: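 The readout is membrane depolarisation from a cAMP-sensing CNG channel, detected with a potential dye at ex 535/em 590. Cells were HEK293-derived (endogenous PDE-IV) at 1000 cells/well, titrated up to 22.9 uM final.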

[15] = AP1 Signaling Pathway (AID 357; active = well fitted curve in either direction with a large enough effect, not every such curve was filed as active;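 also: ME-180 reporter cells stimulated with EGF at its EC50 level; % is scaled to controls: 0 for no effect and ±100 for the full control effect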); conditions: ME-180 AP-1-bla reporter, EGF-induced, beta-lactamase ratio, 5 h
In short: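 Titration-series screen for positive or negative modulators of EC50 EGF-induced signaling in ME-180 cells carrying an AP-1-driven beta-lactamase reporter. After 5 hours at 37 degrees Celsius, CCF4 460nm/530nm emission ratio gave %Activity; AC50 values derived.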

[16] = NFAT Signaling Pathway (AID 444; active = well fitted curve in either direction with a large enough effect, not every such curve was filed as active;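 also: carbachol stimulus at about its EC50 of 1 µM final; % is scaled to controls: 0 for no effect and ±100 for the full control effect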); conditions: Jurkat NFAT-bla M1, carbachol, beta-lactamase ratio, 5 h
In short: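 Jurkat cells carrying an NFAT-driven β-lactamase reporter and co-transfected muscarinic M1 receptor were treated with compound plus carbachol (1 uM final, an EC50 level) for 5 h at 37 °C. CCF4 loading followed for 1 h at RT; 460/530 nm ratio gave %activity.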

[17] = Stat Signaling Pathway (AID 446; active = well fitted curve in either direction with a large enough effect, not every such curve was filed as active); conditions: ME-180 SIE beta-lactamase reporter, IL-6 stimulated, 5 h
In short: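 Screening format detects activators and inhibitors alike: ME-180 SIE-bla cells stimulated at 40 pM IL-6 for 5 hrs with compound, then dual-emission beta-lactamase read at 405 nm excitation.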

[18] = molecular target: Guanine nucleotide-binding protein G(i) subunit alpha-1 (Homo sapiens) (UniProt P63096); test: qHTS Assay for Inhibitors of RGS12 GoLoco Motif Activity (Green Fluorophore) (AID 879);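 also: 0% = labeled peptide with Gαi1 and full inhibition = labeled peptide alone without protein; negative values mean loss of peptide binding seen as reduced polarization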
Sequence of Guanine nucleotide-binding protein G(i) subunit alpha-1 (Homo sapiens) (P63096 whole entry, looked up): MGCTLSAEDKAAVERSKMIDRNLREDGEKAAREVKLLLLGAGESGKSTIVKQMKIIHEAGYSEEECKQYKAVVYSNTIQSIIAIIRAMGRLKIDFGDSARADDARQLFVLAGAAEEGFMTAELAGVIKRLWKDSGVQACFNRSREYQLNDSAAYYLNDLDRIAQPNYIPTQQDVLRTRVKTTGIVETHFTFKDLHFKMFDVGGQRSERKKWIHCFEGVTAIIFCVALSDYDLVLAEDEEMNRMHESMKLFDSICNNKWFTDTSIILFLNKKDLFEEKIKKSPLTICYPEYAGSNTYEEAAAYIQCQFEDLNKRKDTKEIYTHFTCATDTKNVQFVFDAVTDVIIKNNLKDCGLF
In short: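 Fluorescence polarization assay: 50 nM Gαi1 with 10 nM FITC-labeled RGS12 GoLoco peptide in 10 mM Tris pH 7.5, 150 mM NaCl, 0.1 mM GDP, 0.05% NP40, 10 min at room temperature with compound.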

[19] = molecular target: Pyruvate kinase (Leishmania mexicana) (UniProt Q27686); test: qHTS Validation Assay for Inhibitors of Leishmania Mexicana Pyruvate Kinase (AID 945);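 also: 0% = DMSO only neutral control wells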
In short: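 Read-out: luminescence from PKLight stop/detection reagent, data normalized to DMSO. Reaction: 0.2 nM E451W LmPYK, 0.5 mM PEP, 0.1 mM ADP, pH 7.2, 1 h room temperature.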

[20] = molecular target: Pyruvate kinase PKM (Homo sapiens) (UniProt P14618); test: qHTS Assay for Activators of Human Muscle Pyruvate Kinase (AID 954; active = well fitted curve in the direction sought with a large enough effect, not every such curve was filed as active;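 also: 0% = uninhibited enzyme and -100% = no enzyme or full thiadiazolimine inhibition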)
In short: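 Reaction: 0.1 nM purified PKM2 with 0.5 mM phosphoenolpyruvate and 0.1 mM ADP, room temperature, 1 h. Readout: luciferase-based ATP luminescence after stop reagent. Activators judged against a 0.3 nM enzyme column.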

[21] = molecular target: Alpha-galactosidase A (Homo sapiens) (UniProt P06280); test: Counterscreen for Glucocerebrosidase Inhibitors: qHTS Assay for Human alpha-Galactosidase at pH 4.5 (AID 992); also: 0% is about no effect
Sequence of Alpha-galactosidase A (Homo sapiens) (P06280 whole entry, looked up): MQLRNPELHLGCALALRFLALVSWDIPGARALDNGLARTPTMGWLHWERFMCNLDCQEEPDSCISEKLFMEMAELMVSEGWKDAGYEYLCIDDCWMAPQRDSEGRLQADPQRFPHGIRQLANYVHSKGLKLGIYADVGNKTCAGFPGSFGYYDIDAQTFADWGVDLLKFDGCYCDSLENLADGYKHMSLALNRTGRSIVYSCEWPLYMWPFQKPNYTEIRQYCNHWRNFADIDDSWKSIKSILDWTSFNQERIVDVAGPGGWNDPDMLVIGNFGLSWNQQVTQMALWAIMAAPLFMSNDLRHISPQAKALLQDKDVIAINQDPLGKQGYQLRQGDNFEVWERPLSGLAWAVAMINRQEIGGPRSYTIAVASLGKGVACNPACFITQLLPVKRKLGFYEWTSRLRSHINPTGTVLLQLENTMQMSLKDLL
In short: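 Concentration-response curves (0.7 nM to 77 uM final) were modeled with the Hill equation to give AC50. Reactions: 2 nM enzyme, 80 uM fluorogenic alpha-galactoside, pH 4.5 citric acid buffer, 20 min, room temperature.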

[22] = molecular target: alpha-glucosidase (Oryza sativa, rice) (UniProt Q653V4); test: Counterscreen for Glucocerebrosidase Inhibitors: qHTS Assay for Rice alpha-Glucosidase at pH 5.0 (AID 997);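 also: 0% = full activity with enzyme and -100% = basal without enzyme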
In short: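 Rice alpha-glucosidase (4 nM final) with 400 uM 4-methylumbelliferyl-alpha-D-glucopyranoside in citrate buffer pH 5.0, 20 min at room temperature, stopped at pH 10; fluorescence 365/440 nm, compounds 0.7 nM–77 uM, AC50 from Hill fits.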

[23] = molecular target: Cytochrome P450 2C9 (Homo sapiens) (UniProt P11712); test: qHTS Assay for Inhibitors and Substrates of Cytochrome P450 2C9 (AID 883); also: % is scaled to controls: 0 for no effect and ±100 for the full control effect; nearly all actives have a fitted effect of over 60% in size
Sequence of Cytochrome P450 2C9 (Homo sapiens) (P11712 whole entry, looked up): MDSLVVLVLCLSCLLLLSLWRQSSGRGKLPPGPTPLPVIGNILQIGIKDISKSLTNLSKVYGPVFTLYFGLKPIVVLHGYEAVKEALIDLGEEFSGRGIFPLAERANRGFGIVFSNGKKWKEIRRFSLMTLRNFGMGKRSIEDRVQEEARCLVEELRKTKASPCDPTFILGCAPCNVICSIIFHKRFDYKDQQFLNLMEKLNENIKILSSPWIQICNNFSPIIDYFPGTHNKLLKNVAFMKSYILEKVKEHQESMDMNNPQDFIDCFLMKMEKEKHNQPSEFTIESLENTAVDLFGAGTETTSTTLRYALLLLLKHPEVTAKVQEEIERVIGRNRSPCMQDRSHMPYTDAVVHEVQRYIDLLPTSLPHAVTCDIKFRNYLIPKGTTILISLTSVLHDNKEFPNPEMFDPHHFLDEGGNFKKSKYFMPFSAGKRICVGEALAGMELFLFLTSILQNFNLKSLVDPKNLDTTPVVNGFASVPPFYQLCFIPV
In short: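 Human CYP2C9 (10nM) hydroxylated Luciferin-H (100uM, at its KM) to luciferin in 25mM KPO4. Compound was preincubated 10 min at 37C, then NADPH regeneration started a 60 min reaction at 37C. Luminescence was read after detection reagent, normalized to 57uM sulphaphenazole.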

Fc1ccc(-c2nc3n(c2-c2ccncc2)CCS3)cc1
active: Potency [1] 15.8 µM | Potency [3] 519 nM
inactive: Potency [2] | outcome [4] | Potency [5] | Potency [6] | Potency [7]

CCOC(OCC)P(=O)(O)CCCNCc1ccc(Cl)c(Cl)c1
inactive: Potency [8] | Potency [9] > 46 µM | Potency [10] > 46 µM | Potency [11] | Potency [12] | Potency [13] | Potency [5] | Potency [6]

O=C(NCCN1CCCCC1)c1ccc(I)cc1
inactive: Potency [9] > 46 µM | Potency [10] > 46 µM | Potency [11] | Potency [14] | Potency [12] | Potency [13] | Potency [5] | Potency [6]
active: Potency [8] 25.1 µM

COc1ccc2[nH]c(I)c(CCNC(C)=O)c2c1
inactive: activity change, negative = inhibition ([15]; at 38 µM (top of the series)) -7.67% | activity change, negative = inhibition ([16]; at 38 µM (top of the series)) -1.64% | activity, negative = inhibition ([17]; at 38 µM (top of the series)) 3.36% | Potency [9] > 46 µM | Potency [10] > 46 µM | Potency [11] | Potency [14] | Potency [13] | Potency [5] | Potency [6]

NC(N)=NN=Cc1c(Cl)cccc1Cl
active: Potency [8] 7.94 µM and 3.98 µM and 2 µM
inactive: activity change, negative = inhibition ([15]; at 17.2 µM (top of the series)) -2.9% | activity change, negative = inhibition ([15]; at 38 µM (top of the series)) 4.65% | activity change, negative = inhibition ([16]; at 17.2 µM (top of the series)) -0.975% | activity change, negative = inhibition ([16]; at 38 µM (top of the series)) -1.48% | activity, negative = inhibition ([17]; at 17.2 µM (top of the series)) 9.46% | activity, negative = inhibition ([17]; at 38 µM (top of the series)) -0.683% | Potency [11] | Potency [14] | outcome [18] | Potency [19] | outcome [20] | outcome [21] | outcome [22] | Potency [12] | Potency [13] | Potency [5] | Potency [6]

CCCCCCCCCCCCCCC[C@@H](O)[C@@H](N)CO
inactive: Potency [9] > 46 µM | Potency [10] > 46 µM | Potency [11] | Potency [14] | Potency [13] | Potency [5] | Potency [6]
active: Potency [8] 25.1 µM | Potency [12] 31.6 µM

c1ccc2cc(C3=NCCN3)ncc2c1
inactive: Potency [9] > 46 µM | Potency [10] > 46 µM | Potency [11] | Potency [12] | Potency [13] | Potency [5] | Potency [6]
active: Potency [8] 0.501 µM

CCCCN1CCC(CCC(=O)c2cc(Cl)c(N)cc2OC)CC1
inactive: Potency [8] | Potency [9] > 46 µM | Potency [10] > 46 µM | Potency [11] | Potency [14] | Potency [23] | Potency [12] | Potency [13] | Potency [5] | Potency [6]
